Article PMC4336329 (PLoS ONE, 2015)
Screen size: about 310,000 compounds; about 2,200 (0.71%) showed an effect of 50% or more. Effects have a minus sign here. The sample holds strong results, similar compounds and a random draw of the others, so the mix is not that of the screen.

Biological target: human ether-à-go-go-related gene (hERG) potassium channel (human, UniProt Q12809)
Experiment: primary screen, population patch clamp on CHO cells stably expressing hERG; higher = less effect of the substance

human ether-à-go-go-related gene (hERG) potassium channel, sequence (Q12809 whole entry, looked up): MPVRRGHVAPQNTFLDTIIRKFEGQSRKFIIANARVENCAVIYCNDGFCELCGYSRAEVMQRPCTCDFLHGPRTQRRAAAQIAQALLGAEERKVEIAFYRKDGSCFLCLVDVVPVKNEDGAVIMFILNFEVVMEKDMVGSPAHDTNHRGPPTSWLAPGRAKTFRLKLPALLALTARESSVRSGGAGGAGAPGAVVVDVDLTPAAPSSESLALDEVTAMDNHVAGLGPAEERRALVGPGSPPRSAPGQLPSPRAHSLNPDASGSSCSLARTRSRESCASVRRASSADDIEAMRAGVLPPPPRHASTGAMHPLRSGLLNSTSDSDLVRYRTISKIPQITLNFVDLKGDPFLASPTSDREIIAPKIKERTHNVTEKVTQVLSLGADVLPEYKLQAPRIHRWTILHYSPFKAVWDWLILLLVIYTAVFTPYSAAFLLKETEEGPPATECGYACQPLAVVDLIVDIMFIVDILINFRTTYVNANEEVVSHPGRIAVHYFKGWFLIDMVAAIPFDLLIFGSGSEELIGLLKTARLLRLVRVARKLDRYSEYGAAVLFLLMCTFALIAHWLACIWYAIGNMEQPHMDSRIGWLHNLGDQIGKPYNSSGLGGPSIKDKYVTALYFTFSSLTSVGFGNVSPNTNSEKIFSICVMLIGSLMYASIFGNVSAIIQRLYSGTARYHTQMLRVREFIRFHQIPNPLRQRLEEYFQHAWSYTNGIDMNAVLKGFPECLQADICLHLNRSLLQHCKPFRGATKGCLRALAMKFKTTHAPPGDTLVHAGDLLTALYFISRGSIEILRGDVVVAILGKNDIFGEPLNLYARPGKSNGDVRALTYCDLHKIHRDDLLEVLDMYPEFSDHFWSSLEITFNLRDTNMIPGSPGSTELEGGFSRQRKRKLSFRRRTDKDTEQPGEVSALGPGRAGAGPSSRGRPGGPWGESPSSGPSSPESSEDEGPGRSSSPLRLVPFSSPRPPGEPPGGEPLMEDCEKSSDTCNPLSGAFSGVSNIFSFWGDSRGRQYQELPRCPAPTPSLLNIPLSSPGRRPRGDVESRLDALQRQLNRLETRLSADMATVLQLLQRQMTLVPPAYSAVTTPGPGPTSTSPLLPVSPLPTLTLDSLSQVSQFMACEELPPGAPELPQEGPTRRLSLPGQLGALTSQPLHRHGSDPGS

SMILES	hERG current change (%, negative = inhibition) at 1uM [%]
Cc1nc2ccccc2c(=O)n1NC(=O)/C=C/c1ccc(Br)cc1	2.25
Cc1oc(-c2cccc(Cl)c2)nc1CN1CCCC(C(=O)NCc2ccco2)C1 (stereo not drawn)	-45
O=C1CC(N2CCC(n3c(=O)[nH]c4ccccc43)CC2)C(=O)N1c1ccc(F)cc1 (stereo not drawn)	7.15
O=C(NCC(=O)N1CCN(c2cccc(Cl)c2)CC1)c1ccc(Br)o1	-57.5
O=C(NNc1ccc(-c2csnn2)cc1)c1ccccc1C(F)(F)F	9.16
COc1ccc(OCC(=O)NCC(c2ccc(OC)cc2)N2CCCCC2)cc1 (stereo not drawn)	-1.58
Br.COc1ccc(C(=O)CN2CCCCC2)cc1	13.9
COc1cccc(N2CCN(C(=O)Cn3c(=O)oc4ccccc43)CC2)c1	4.28
O=C(COc1ccc(Br)cc1Cl)NC1CCN(Cc2ccccc2)CC1	-16.4
CCOc1cccc(C2/C(=C(/O)c3ccc4c(c3)CC(C)O4)C(=O)C(=O)N2Cc2cccnc2)c1 (stereo not drawn)	18.4
O=C(CN1CCC(n2nnc3cc(C(F)(F)F)ccc32)CC1)NCc1cccs1	-56.9
CN1CCN(CCCCOc2ccccc2-c2ccccc2)CC1.O=C(O)C(=O)O	16.8
COc1cccc(C(=O)NNS(=O)(=O)c2ccc(C)cc2)c1	13
CCOC(=O)C1(Cc2cccc(OC)c2)CCN(Cc2ccc(C)s2)CC1	-53.1
O=C(CSc1ncn[nH]1)c1cccc([N+](=O)[O-])c1	11.5
CCOc1cc(CN2CCC(CO)(Cc3cccc(C(F)(F)F)c3)CC2)ccc1OC	-78
O=C(CN1CCN(C(=O)C2CC2)CC1)Nc1cc(C(F)(F)F)cc(C(F)(F)F)c1	-5.9
COc1ccccc1CNn1c(-c2cccc(C)c2)nc2ccccc2c1=O	5.72
COC(=O)c1cc(Br)c(=O)n(Cc2ccc(OC)c(OC)c2)c1	16.7
COc1cccc(CC2(CO)CCCN(Cc3cc(F)ccc3-n3cccn3)C2)c1 (stereo not drawn)	-85.1
COC(=O)[C@H]1C[C@H]1[C@@H](NC(=O)c1cccnc1)c1ccccc1	11.4
O=C(CCCN1C(=O)c2ccccc2C1=O)Nc1nncs1	14.9

SMILES	hERG current change (%, negative = inhibition) at 1uM [%]
Cn1c(SCC(=O)Nc2cccc(F)c2)nnc1-c1cccnc1	-6.1
O=C(Cn1ccc(NC(=O)OCc2ccccc2)nc1=O)NCCCN1CCCC1=O	7.66
COc1ccc(C(=O)c2c3ccc([N+](=O)[O-])cc3[n+]([O-])n2CCC[NH3+])cc1.[Cl-]	-13.5
O=C(O)CCC(=O)Nc1cccc(-c2csc(-c3ccccc3)n2)c1	4.25
CCN1CCCC1Cn1cnc2c([nH]c3ccc(Cl)cc32)c1=O (stereo not drawn)	-69.4
Cc1ccc(N=C2NC(=O)C(CC(=O)O)S2)cc1 (stereo not drawn)	8.56
O=C1CC(c2ccc(S(=O)(=O)NC3CC3)cc2)CN1 (stereo not drawn)	2.43
COc1cccc(OCC(=O)NNC(=O)c2cccs2)c1	9.89
CCOC(=O)C1CCCN(C/C=C/c2ccccc2[N+](=O)[O-])C1 (stereo not drawn)	-42.6
O=C(OCCN(CCOC(=O)c1ccncc1)S(=O)(=O)c1cccs1)c1ccncc1	-51.5
NC(=O)c1ccc(-c2nnn(CC(=O)N(C3CCCCC3)C3CCS(=O)(=O)C3)n2)cc1 (stereo not drawn)	9.79
c1ccc(-n2c(-c3ccco3)nnc2-c2ccco2)cc1	5.9
Cn1c(CCN2CCN(c3ccccn3)CC2)nc2cc(NC(=O)COc3ccc([N+](=O)[O-])cc3)ccc21	9.63
O=C(COC(=O)c1ncc(Cl)c(Cl)c1Cl)NC1CCS(=O)(=O)C1 (stereo not drawn)	-1.03
O=C(CN1CCN(C(=O)C2COc3ccccc3O2)CC1)Nc1ccc(F)cc1 (stereo not drawn)	-63.5
O=C(Nc1ccc(Cn2nnc3ccccc32)cc1)c1ccco1	9.6
Cc1nonc1NC(=O)CSc1nnc(-c2ccoc2C)n1C	9.71
Cc1cccc(-n2c(C)nc3cc(C(=O)N4CCC5(CC4)OCCO5)ccc32)c1	-14.2
Cl.NCCCCC(=O)O	11.5
Cc1cccn2c(=O)nc(SCC(=O)NCc3ccco3)nc12	4.54
COc1ccc(NC(=O)NCCCCc2ccccc2)cc1	6.14
O=C(NC1CC2CCCC(C1)N2Cc1ccccc1)c1cccc(Cl)c1 (stereo not drawn)	-12.1

SMILES	hERG current change (%, negative = inhibition) at 1uM [%]
CC(C)CCn1c(SCCN2CCOCC2)nc2c1c(=O)[nH]c(=O)n2C	1.89
Cc1ccc(NC(=O)/C=C/c2ccc([N+](=O)[O-])s2)cc1	13.2
CC12CC3(C)CC(C)(C1)CC(C(=O)NCC(=O)O)(C2)C3	19.5
CCc1ccc(CNC(=O)CCCC(=O)n2nc(C)c3ccccc32)cc1	16.1
Cc1ccc(N2NC(=O)/C(=C\c3cc4c(cc3[N+](=O)[O-])OCO4)C2=O)cc1C	0.881
Cc1ccc(-c2cc(-c3ccccc3)cc(-c3ccccc3)[n+]2-c2ccc(C(=O)O)cc2)cc1.[O-][Cl+3]([O-])([O-])[O-]	7.88
Cc1cc2oc(C(=O)N3CCN(CCc4ccccn4)CC3)c(C)c2cc1C	-6.88
Cc1n[nH]c(=O)nc1N/N=C/c1cccs1	14.8
Cc1ccc(C(=O)N/C(=C/c2ccccc2F)C(=O)NCCCn2ccnc2)cc1	-22.5
Nc1nnc(C(F)(F)F)s1	4.92
CCOC(=O)C1(CCOc2ccccc2)CCN(Cc2ccccc2OC)CC1	-37.2
Cc1ccc(NC(=O)Nc2cccn(Cc3c(F)cccc3Cl)c2=O)cc1	13.2
Cl.OC(COc1ccc(Br)cc1)CN1CCCC1 (stereo not drawn)	5.23
COc1ccc(/C=N/NC(=O)c2ccncc2)cc1CN1CCOCC1	6.59
COc1ccc(NC(=O)c2cccn(CC=C(C)C)c2=O)cc1	11.5
COc1ccc(CNC(=O)C(C)Sc2nc3ccccc3c(=O)n2CCCN2CCOCC2)cc1 (stereo not drawn)	-95
O=C(CCN1CCN(S(=O)(=O)c2ccc(Cl)cc2)CC1)Nc1ccccc1F	4.11
Cc1ccc2c(c1)N(CC(=O)Nc1ccccc1F)C(=O)CO2	17.1
c1cncc(-c2nnc(SCc3cccc4ccccc34)o2)c1	0.0047
COc1ccc(Br)cc1C(=O)Nc1cccc(C)c1C	2.14
CCOc1cc(C)ccc1OCc1nnc(SCC(=O)c2cccc([N+](=O)[O-])c2)n1CC	-1.84
CCOCCCN(C)C1CCN(C(=O)c2oc3ccccc3c2NC(=O)c2ccc([N+](=O)[O-])cc2)CC1	-85.2

SMILES	hERG current change (%, negative = inhibition) at 1uM [%]
CCn1cc(C(=O)NCCCOC)c(=O)c2cc(S(=O)(=O)N(C)C3CCCCC3)ccc21	-2.67
CCOC(=O)C1CCN(c2cc(C)nc3ccc(OC)cc23)CC1	-56.1
CC(C)[C@H](NC(=O)CCn1nnc2ccccc2c1=O)C(=O)O	17.3
COc1ccc(C[C@H]2CN3C(=NC[C@H]3Cc3ccccc3)N2CCNC(=O)c2ccc(C)c(Br)c2)cc1	-24.7
O=[N+]([O-])c1ccc(OCC(O)CN(CCO)CCO)cc1 (stereo not drawn)	-16.9
Cc1oc(-c2cccc(Cl)c2)nc1CN1CCC(C(=O)NCC2CCCO2)CC1 (stereo not drawn)	-31.8
CCC(=O)c1ccc(N2CCN(C(=O)COc3ccc(F)cc3)CC2)c(F)c1	-71.3
CCc1ccc2c(CN3CCN(Cc4ccccc4)CC3)cc(=O)oc2c1	-84.6
COc1ccc(CCN2CC(C(=O)N(C)Cc3ccccc3OC)CCC2=O)cc1 (stereo not drawn)	26.7
CN(C)CCCN(C(=O)c1ccco1)c1nc(-c2ccc(Cl)cc2)cs1.Cl	-70.8
Cc1ccc(N(C)S(=O)(=O)c2cccc(C(=O)Nc3ccc(C)cn3)c2)cc1	15.7
COc1cc(Cl)c(C)cc1NC(=O)COc1ccccc1[N+](=O)[O-]	-2.79
COc1ccc(CN2CCC(n3nccc3NC(=O)C3CCCC3)CC2)c(OC)c1	-70.6
COc1cccc(C(=O)C2CCCN(Cc3cccn3-c3ccccn3)C2)c1 (stereo not drawn)	-84
CCc1ccc(C(=O)NNc2cc(Cl)ccc2Cl)cc1	12.5
CCOc1ccc(OCC(=O)OCC(=O)N(CC(C)C)c2c(N)n(Cc3ccccc3)c(=O)[nH]c2=O)cc1	5.08
CCc1ccc2[nH]c(=O)c(CN(CCN(C)C)C(=O)Nc3ccccc3OC)cc2c1	-41.4
COc1ccc(CCn2c(=N)c(C(=O)NCC3CCCO3)cc3c(=O)n4ccccc4nc32)cc1OC (stereo not drawn)	-79.9
C#CCn1c(=NC(=O)c2ccc(Cl)s2)sc2cccc(OC)c21	14.9
Cc1ccc(C(=O)Nc2cnc3ccccc3c2)cc1	6.66
Nc1ccc(C(=O)NCc2ccccc2)cc1	8.94
